Here are results for 40 sequences from the OligoGym collection.
Also: reference of the scale not given here.

In the first assay the target is EPHX2. Briefly: pooled miR-30 sensor sort-seq; sequence = guide strand. As to conditions: shRNA.
TTCTTGGAAGTAGAGCTGGTAA: the sensor-assay potency score (higher = more potent) was -0.749.
Consider TCTCCTTACATAACACTTCCAT, for which the sensor-assay potency score (higher = more potent) is -0.551.
On the same count and under the same terms, with TATTCTTCTATTTCGGGAGGAG the figure was 0.331.
On the same count and under the same terms, for TGCAATATTCTTCTATTTCGGG the value was -0.612.

The next assay addresses ERCC2. The description is as above. The following applies: shRNA.
In the case of TAGAAGTTGAGCAACTTTCGAA, the sensor-assay potency score (higher = more potent) is 0.118.
As for TCGAAGCTCTTCAATCACCTTC, the sensor-assay potency score (higher = more potent) amounted to 0.181.
For TAGCTATAAACCACCACATTGG, the sensor-assay potency score (higher = more potent) is -1.42.
TCAATCTCTGGCACAGTTCTTG: the sensor-assay potency score (higher = more potent) was 0.0123.
Sequence TTGAGCAGTAGATGAGTTTGGT yielded a sensor-assay potency score (higher = more potent) of 0.18.
TTGGGGTAGATGTCCAGCGGGG gave a sensor-assay potency score (higher = more potent) of -1.14.
AACAGGGATACTGTCTTCCCGG showed a sensor-assay potency score (higher = more potent) of -1.06.
Regarding TCAAATTCCTCATAGAATCGGC, the sensor-assay potency score (higher = more potent) was -0.0111.
In turn, TTGAGCAACTTTCGAAGCTCTT displayed a sensor-assay potency score (higher = more potent) of -0.541.
TTCAGCACAGAATCTGAGGGGC registered a sensor-assay potency score (higher = more potent) of 0.408.
The sequence TTCCCATCGACGTCCTTCCCAA displayed a sensor-assay potency score (higher = more potent) of -0.665.
Sequence TCGATGATGATGGTGAAGCCTT displayed a sensor-assay potency score (higher = more potent) of -1.27.
As for TTAGCAAGGAGGGTGAGCGGGG, the sensor-assay potency score (higher = more potent) was -1.04.
The sequence TATCGAGCAAGGAAGTATGGGC came in with a sensor-assay potency score (higher = more potent) of 0.161.
In the case of TGACAGACTGGAAACGCTCAAA, the sensor-assay potency score (higher = more potent) is -0.97.
In turn, TGAATACACAAGTTTTTGCGGG yielded a sensor-assay potency score (higher = more potent) of 0.0838.
Consider TCTGGCACAGTTCTTGAGCAGT, for which the sensor-assay potency score (higher = more potent) is -0.9.
Sequence TGGAAGTCCAGGATCTTGGGGT returned a sensor-assay potency score (higher = more potent) of 0.059.
TTGAGCTCCCGCATGTAGGAGA yielded a sensor-assay potency score (higher = more potent) of -0.477.
Still for that read-out and setting: for TTGCGCTGGATGCACACGCGCT the value was -1.42; for ATTCTCACGAATCTGGAACTGG, -0.416; for TGTAGGAGAACTGCTCGGGGTA, -0.658.
Turning to TTTGATCCTGAGCACCGTCTTC, the sensor-assay potency score (higher = more potent) is -1.12.
TCGTCTGTCTCTTTGATCCTGA showed a sensor-assay potency score (higher = more potent) of -0.221.

The target of another assay is ERCC8. Described as above. The following applies: shRNA.
Take TCTTTCAACATCTCTGTCTTTA: the sensor-assay potency score (higher = more potent) is 0.0508.
On the same count and under the same terms, for TTCGATTATCTGTACCAACAGT the value was -0.994; for TCTAGTACCAACTGCTACCAAA, -1.28.
TTACTCTACTGTCAGCACTTGC had a sensor-assay potency score (higher = more potent) of -0.793.
For TTGTAGTCTCATCATCATCAGG, the sensor-assay potency score (higher = more potent) is -1.16.
TCTACTGTCAGCACTTGCTGTT: the sensor-assay potency score (higher = more potent) turned out to be 0.468.
For TTGTTGTAGTCTCATCATCATC, the sensor-assay potency score (higher = more potent) was -1.65.
Still for that read-out and setting: for TAGCTGTCAGGAATAGACCATA the value was -0.945; for TTGTAATGTATTTGTATCCCAT, -0.441; for TTGACTGAAATACACAGCAGTC, -0.992.
ATTATCTGTACCAACAGTGAGG registered a sensor-assay potency score (higher = more potent) of -0.965.
For TTGAAAAAAACACAGTCTCATT, the sensor-assay potency score (higher = more potent) was -1.3.
